Data on 99 molecules can be found in PubChem BioAssay AID463173 (ICCB-Longwood Screening Facility, Harvard Medical School, 2010).

Molecules are shown by their SMILES. Among all 52,000 compounds or so, about 4,300 (8.3%) were called active. The sample holds actives, similar compounds and a random draw of the others, so the mix is not that of the screen. Rule as the data show it: active = survival mostly below about 52% (no sharp cut-off); inactive = mostly above about 56%.

The assay relates to DeltatarO mutant. Nature of the assay: growth inhibition of S. aureus wild type versus tarO mutant, primary screen, teichoic acid synthesis inhibitors, RN4220, OD600 (AID 463173). Particulars: OD600, 18 h, hits give low values, screened at 18.75 µg/mL (by protocol).
Regarding `O=C(CN1CCN(C2CCCCC2)C(=O)C1=O)Nc1ccc(Cl)cc1`, the survival was 86% (inactive).

Consider `O=C(O)CCCNC1C=CS(=O)(=O)C1` (centres undefined), for which the survival is 91% (inactive).

Consider `COc1ccc(-n2c(=O)c3ccc(C(=O)NCc4ccc(C)cc4)cc3n(Cc3ccc(F)cc3Cl)c2=O)cc1`, for which the survival is 99% (inactive).

`Cc1cccc(Cn2nnc3c(=O)[nH]c(C4CCN(C(=O)c5ccc(F)cc5)CC4)nc32)c1`: the survival is 28% (active).

`C=CCN(C(=O)c1ccc2c(c1)nnn2C)c1ccccc1`: the survival was 97% (inactive).

As to `Cc1ccc(-c2nc3ccccc3o2)cc1NC(=O)c1cccc2c(Cl)cccc12`, the survival was 47% (active).

As for `C=CCn1c(C(C)NC(=O)c2ccccc2Cl)n[nH]c1=S` (centres undefined), the survival was 76% (inactive).

On to `COc1cccc2sc(N3CCN(C(=O)CS(=O)(=O)c4ccc(Cl)cc4)CC3)nc12`, for which the survival was -4% (active).

With `CCOC(=O)c1c(C)[nH]c(CCC(=O)NCc2ccc(OC)c(OC)c2)c1C`, the survival is 81% (inactive).

Take `O=C1CC(c2ccccc2)Sc2nc(-c3ccc(F)cc3)nn21` (centres undefined): the survival is 81% (inactive).

As for `CCOC(=O)c1[nH]c2c(c1Cc1ccccc1)C(=O)CC(c1ccccc1)C2` (centres undefined), the survival is 64% (inactive).

Turning to `COc1ccccc1CNC(=O)CC(c1ccc(OC)c(OC)c1)N1Cc2ccccc2C1=O` (centres undefined), the survival is 83% (inactive).

With `COc1ccc(NC(=O)CCCn2c(=O)c3cccn3c3cccnc32)cc1Cl`, the survival is 87% (inactive).

Regarding `COCCCNC(=O)c1cc(-c2ccc(OC)cc2)nc2n[nH]c(-c3ccc(Cl)cc3)c12`, the survival is 73% (inactive).

`CCOc1ccc(CNS(=O)(=O)c2ccc3[nH]c(=O)ccc3c2)cc1`: the survival was 85% (inactive).

Turning to `COC(=O)c1c(NC(=O)CCCOc2ccc(C(C)(C)C)cc2)sc2c1CCC(C)C2` (centres undefined), the survival was 28% (active).

With `Cn1nc(C(=O)N2CCN(c3ccc(F)cc3)CC2)c2c1-c1ccccc1SC2`, the survival was 77% (inactive).

Take `COCCn1c(SCC(=O)c2ccc(C)cc2)nc2cc(C(=O)NC3CCCC3)ccc2c1=O`: the survival was 89% (inactive).

As for `N#CCSc1nc(N)cc(N)n1`, the survival was 52% (active).

In the case of `COc1ccc(-c2cc(C(=O)Oc3ccc(C)cc3)c3cc(C)ccc3n2)cc1`, the survival was 22% (active).

As for `COCCNC(=O)c1ccc2nc(CCc3ccccc3)oc2c1`, the survival is 112% (inactive).

For `CC(Oc1ccccc1F)C(=O)Nc1ccc(-c2nc3ccccc3s2)cc1` (centres undefined), the survival is 107% (inactive).

For the molecule `CCc1c(C)c2ccc(O)c(CN3CCN(c4ccc(F)cc4)CC3)c2oc1=O`, the survival was 55% (inactive).

Regarding `COc1cc(OC)c(N(C)C(=O)CSc2c3c(nc4ccc(Cl)cc24)CCCC3)cc1Cl`, the survival was 33% (active).

Consider `COc1ccc(-c2nc3ccccc3o2)cc1N`, for which the survival is 72% (inactive).

In the case of `CCOc1cccc2sc(NC(=O)c3ccc(S(=O)(=O)N4CCCCC4)cc3)nc12`, the survival was 94% (inactive).

Turning to `COc1ccccc1CNC(=O)CCCn1c(=O)c2cccn2c2ccccc21`, the survival was 76% (inactive).

With `O=C(c1noc2c1CCCCC2)N1CCN(c2ccc(Cl)cc2)CC1`, the survival was 98% (inactive).

As for `CCN(Cc1ccccc1)Cc1c(O)ccc2c(=O)c(-c3ccccc3Cl)c(C(F)(F)F)oc12`, the survival was 74% (inactive).

Consider `CCOC(=O)N1CCN(Cc2nc3cc(NC(=O)CC)ccc3n2C(C)C)CC1`, for which the survival was 100% (inactive).

As for `O=C(Cc1ccc(F)cc1)N1CCC(c2nc3c(nnn3Cc3ccc(F)cc3)c(=O)[nH]2)CC1`, the survival was 66% (inactive).

Regarding `Cc1ccc2nc(-c3ccc(NC(=O)COc4ccccc4C(C)(C)C)cc3)sc2c1`, the survival was 114% (inactive).

Take `Cc1ccc(NC(=O)C2CCCN(S(=O)(=O)c3ccc4c(c3)oc(=O)n4C)C2)cc1Cl` (centres undefined): the survival is 76% (inactive).

On to `O=C(CCCN1C(=O)c2cccnc2Oc2ccc(Cl)cc21)NCc1ccc(F)cc1`, for which the survival is 90% (inactive).

With `Cc1cccc(-c2nc(CCNC(=O)Cc3ccccc3)cs2)c1`, the survival was 17% (active).

Take `Cn1c(=O)n(C)c2cc(N3CCOCC3)c(NC(=O)c3ccc(Cl)cc3)cc21`: the survival was 87% (inactive).

Turning to `Cc1cccc(CC(=O)N2CC(=O)Nc3ccc(C)cc3C2c2ccc(F)cc2)c1` (centres undefined), the survival is 50% (inactive).

As to `O=C(NC1CCCCC1)c1ccc2c(c1)sc1nc(-c3ccccc3)cn12`, the survival was 69% (inactive).

As for `CC(C)c1ccccc1NC(=O)c1cccs1`, the survival was 61% (inactive).

For the molecule `CC(C)CCNC(=O)c1c2c(nc3ccccc13)C(=O)N(C1CCCCC1)C2`, the survival is 101% (inactive).

For `CCOC(=O)c1c(C)n(-c2ccccc2)c2ccc(OC(=O)c3cccc(Cl)c3)cc12`, the survival is 79% (inactive).

On to `CC(=O)c1ccc(NC(=O)c2ncn(-c3ccccc3)n2)cc1`, for which the survival is 34% (active).

With `C#CCN1CCc2cc(OC)c(OC)cc2C1C` (centres undefined), the survival was 101% (inactive).

Take `CC1(C)CC(=O)C(C=NCCCN2CCCC2=O)=C(O)C1`: the survival is 94% (inactive).

With `COc1ccc(-c2noc(CC(=O)N(C)c3cccc(C)c3)n2)cc1`, the survival is 68% (inactive).

`O=C(Cn1c(CC(=O)N2CCCC2)nc2ccccc21)NCc1ccccc1`: the survival is 64% (active).

With `COc1ccc(S(=O)(=O)N(CC(=O)NCCSCc2ccccc2)c2ccc(C)cc2)cc1`, the survival was 54% (inactive).

Regarding `CCN(CC)C(=O)c1sc2c(c1C)c(=O)n(-c1ccc(Cl)c(Cl)c1)c(=O)n2Cc1cc(=O)n2c(C)cccc2n1`, the survival is 32% (active).

For `Cc1ccc(-c2cc(C(F)(F)F)n3nc(-c4ccc(Cl)cc4)cc3n2)cc1`, the survival was 51% (inactive).

For `Cc1ccccc1Cn1cnc2nc3c(cc2c1=O)CC(C)CC3` (centres undefined), the survival is 8% (active).

Take `CCOc1cccc(CC(=O)NCc2ccc3c(c2)CCN3C(=O)c2cccc(C)c2)c1OCC`: the survival is 54% (inactive).

On to `Cc1cc(C)cc(-n2c(SCC(=O)N3CCCCCC3)nc3c([nH]c4ccccc43)c2=O)c1`, for which the survival was 94% (inactive).

For the molecule `COC(=O)CNC(=O)C1CCN(c2nc(C)cc(-c3ccccc3)n2)CC1`, the survival was 96% (inactive).

For the molecule `O=c1oc2ccccc2c(N2CCN(c3ccccc3F)CC2)c1CN1CCCC1`, the survival is 89% (inactive).

Regarding `CCOc1ccc(N2CC(c3nc4ccccc4n3CCOc3ccc(CC)cc3)CC2=O)cc1` (centres undefined), the survival was 55% (active).

On to `COCCn1ccc2c(OCC(=O)NCc3ccc(F)cc3)cccc2c1=O`, for which the survival is 92% (inactive).

Regarding `COc1ccc(OC)c(CNC(=O)CCc2c(C)nc3c(c2C)c(=O)n(C)c(=O)n3C)c1`, the survival is 89% (inactive).

On to `NS(=O)(=O)c1ccc(NC(=O)CCn2c(=O)oc3ccccc32)cc1`, for which the survival is 73% (inactive).

As to `Cc1cccc(C(=O)Nc2ccc3oc(-c4ccncc4)nc3c2)c1`, the survival was 62% (inactive).

In the case of `COc1ccc(OC)c(-n2c3c(cc(-c4nc(-c5ccc(Cl)cc5)cs4)c2=O)C(=O)CC(C)(C)C3)c1`, the survival is 75% (inactive).

`COc1nnc(-c2ccc(N3CCCCC3)c(NC(=O)c3ccc(Cl)cc3)c2)c2ccccc12`: the survival is 107% (inactive).

Regarding `Cc1ccc(N(C)C(=O)Cn2nc(Cc3ccncc3)c3ccccc3c2=O)cc1C`, the survival was 84% (inactive).

Consider `Fc1ccc(Br)cc1C1C=C(c2ccc(Br)cc2)Nc2nnnn21` (centres undefined), for which the survival was 91% (inactive).

For `CCc1cccc(C)c1NC(=O)C(CC)Sc1nncn2c1cc1occc12` (centres undefined), the survival was 53% (active).

Regarding `Cc1c(N)c(C)c(N)c(C)c1N`, the survival was 96% (inactive).

In the case of `Cc1ccc2c(c1)sc1nc(=O)n(-c3cccc(Cl)c3)c(=O)n12`, the survival is 85% (inactive).

Take `O=C1C2(Cc3ccccc3)CN3CN(C2)CC1(Cc1ccccc1)C3`: the survival was 75% (inactive).

Turning to `Cc1ccc2onc(CC(=O)N3CCN(c4cc(Cl)ccc4C)CC3)c2c1`, the survival is 96% (inactive).

As for `O=C(COc1ccccc1)NCCc1csc(-c2cccc(F)c2)n1`, the survival was 78% (inactive).

With `CC(=O)N1CCc2cc(C(=O)C[n+]3ccccc3)ccc21`, the survival is 91% (inactive).

Consider `O=C(CSc1ncc2c(n1)-c1ccccc1N(Cc1ccc(F)cc1)S2(=O)=O)NCCc1ccccc1`, for which the survival was 94% (inactive).

As to `COc1ccc(NC(=O)CSc2c3c(nc4ccccc24)CCC3)c(OC)c1`, the survival was 110% (inactive).

On to `O=C(CSc1ncc(-c2ccccc2)[nH]1)Nc1cccc(O)c1`, for which the survival was 89% (inactive).

On to `O=C(Cc1ccccc1)Nc1sc2c(c1C(=O)Nc1ccccc1Cl)CCCCC2`, for which the survival was 47% (inactive).

Turning to `OC(CNCc1ccccn1)COc1ccc(OCC(O)CNCc2ccccn2)cc1` (centres undefined), the survival is 96% (inactive).

For `COc1ccc(CC(=O)Nc2cc(-c3cn4cccnc4n3)ccc2OC)cc1`, the survival is 91% (inactive).

With `CCN1C(C(=O)c2ccccc2)=C(OC(=O)COc2ccc(C)cc2)c2ccccc2S1(=O)=O`, the survival was 79% (inactive).

Regarding `CC(C)NC(=O)CSc1nc2ccccc2nc1N1CCCCC1`, the survival was -26% (active).

On to `CCCCNc1ccc(-c2nc(-c3ccccc3)no2)cc1[N+](=O)[O-]`, for which the survival is 72% (inactive).

In the case of `Cc1ccccc1N1CC(c2nc3ccccc3n2CCC2CCCCC2)CC1=O` (centres undefined), the survival is 16% (active).

Turning to `Cc1ccc(OCCSc2nc3ccccc3n2CC(=O)N2CCOCC2)cc1C`, the survival was 53% (inactive).

Turning to `CCOc1ccc(NC(=O)c2nn(C)c3c2CS(=O)(=O)c2ccccc2-3)cc1`, the survival was 60% (inactive).

Consider `COC(=O)c1ccc([C@@H]2Nc3c(C)cc(C)cc3[C@@H]3C=CC[C@@H]32)cc1`, for which the survival is 51% (active).

For the molecule `Cc1nc(N)c(S(=O)(=O)c2ccccc2)c(Nc2ccc(Br)cc2)n1`, the survival is 87% (inactive).

Take `CCc1ccc(CNC(=O)c2ccc3c(c2)nc2n3CCCCC2)cc1`: the survival was 79% (inactive).

On to `O=C(NCc1ccc(Cl)cc1)C1CCCN(c2nc3ccccc3n3cccc23)C1` (centres undefined), for which the survival is 82% (inactive).

Consider `CCOc1ccc(CCNC(=O)Cn2ncn3c(cc4ccccc43)c2=O)cc1OCC`, for which the survival is 85% (inactive).

Regarding `Cc1cccc(NC(=O)CCn2nc(C)c3c(C)n(-c4ccccc4)nc3c2=O)c1C`, the survival was 57% (inactive).

As for `CCc1ccc(-n2nnc(-c3nsc(NC(=O)c4ccccc4Cl)n3)c2C)cc1`, the survival is 15% (active).

In the case of `Cc1ccc(NC(=O)Cn2c(=O)cc(-c3ccccc3)c3c(C)nn(C)c32)c(Cl)c1`, the survival is 78% (inactive).

For the molecule `O=c1c2oc3ccccc3c2n(Cc2ccc(Cl)cc2)c(=O)n1Cc1ccccc1`, the survival was 108% (inactive).

On to `O=C(NCCN1CCCC1)c1ccc(Cl)cc1`, for which the survival was 98% (inactive).

Take `CCc1ccc(OCC2c3cc(OC)c(OC)cc3CCN2C(=O)COc2ccccc2)cc1` (centres undefined): the survival is 91% (inactive).

As for `Cc1ccc(Cn2c(SCC(=O)NCc3ccccc3Cl)nc3ccsc3c2=O)cc1`, the survival is -5% (active).

As to `COc1ccc(-c2csc(C)n2)cc1`, the survival was 75% (inactive).

`CC(=O)Nc1c(C)nn(-c2ccccc2)c1N1CCC(C(=O)Nc2ccc(F)cc2Cl)CC1`: the survival was 76% (inactive).

Consider `COc1ccc(OC)c(NC(=O)Cn2c(CCC(=O)O)ccc2-c2ccccc2)c1`, for which the survival was 103% (inactive).

In the case of `O=C(c1ccc2c(Cl)c3c(nc2c1)CCCC3)N1CCN(c2ccccc2)CC1`, the survival was 20% (active).

Turning to `CCOc1ccc(CNC(=O)CSc2nnc(C)c3c(C)n(-c4ccc(Cl)cc4)nc23)cc1`, the survival was 91% (inactive).
